Source: the supplement of paper PMC6555819

Test system: RARg:RXRa (NR concentration 270 nM, RXRa partner concentration 90 nM)
Assay: PBM binding z-score (relative to random genomic background probes); higher = stronger binding; sequences stand for … in GC…GCGATTGACAGCGTAGAATGAAGG
Outline: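 Antibodies against each partner of ligand-free nuclear receptor dimers (one per run) detected binding on custom Agilent 4×180K protein-binding microarrays after 1 h incubation. The double-stranded probes had 34-nt variable regions carrying direct-repeat seeds, single-nucleotide variants, half-site ablations and random human genomic background sequences. Binding z-scores, from regression-normalized fluorescence, use the random background probes as reference.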

Row | Sequence | PBM binding z-score
1 | CCTTACGGGTCACTGACAGGTTAAAGCATTTGGA | 6.25
2 | GATACAGGGACAAGGCCAGAGTACGCGTATTGAT | 0.288
3 | CGTCCTAGGTCAAGGTCAGTGAAAGAGACTCGAA | 5.41
4 | CCTACTGAGCCAAAGGTCATTGATTCCAATGCTC | 5.34
5 | CATACAGGGTCAGCCAGGCCAGAGTAGGGACGGC | 4.58
6 | GGAATGAGGGCAAAGTTGATAGCATCTGTCGACG | 2.19
7 | CCGAGTAGGTTATCGGGCATTCAGGCAACGGTGA | 0.431
8 | TAATATAGGTAAATGCTAGGTGAAAGTCCGATCT | 0.642
9 | CCTTACGGGTCACGATGTTATAGCACGACGAGCG | 5.22
10 | GCAGACAGCTGAAACGCAGGTAACTCAGGGTGGC | -0.584
11 | TCAATGAGGTTATAAGATCAGGGAACGTTGCAAA | 1.52
12 | CCTAACGGGTCACTGACAGGTTATAGCATTTGGA | 5.4
13 | CGTCCAAAGTCAATGCTAGGTCAGTGAAAGCATT | 2.4
14 | TCATATAGGTAAACAGGTGAAAGTTCGTAAGTTA | 1.11
15 | ACAGACAGGTAATGAAGGTAACTCAGGCTATCAT | 0.351
16 | TCAGACAGGTGAAGGTAATTCAGGTACGCAGTCG | 0.717
17 | CGAACTAGGTCAAGAGGTCAAAGTCCGCTTCCCG | 8.2
18 | CCTCGGAGGACAACAGGAGGTCGGAGCTGCCAGA | 1.08
19 | AGAATGAGGTTATACGTAGATCAGGAAAGAAAGT | 1.68
20 | GCGACTGGGTCAAAGCAGGTTACCATAAGGTTGG | 3.65
21 | CATACAGGGTCAGGTAGGCCAGAGTAGGGACGGC | 4.2
22 | TCTAGTTGGTCACGGAGGCCACACACGACGGGTA | 1.65
